Sampled rows, rich in hits. Any-hit rate of the full collection: about 3.4%.
ADAM17 inh: ADAM17 inhibition, QFRET primary screen | recombinant ADAM17, EDANS/DABCYL FRET peptide cleavage | inhibition, % at 6.95 µM | actives 0.83% (n = 370,000);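 active means inhibition above the mean of compounds lying between control limits plus 3 SD, set per campaign, cut at about 8.5% in these data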;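 further: 0% = DMSO-only wells as the low control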
proKLK7 act: proKLK7 (human) activation, primary screen | P49862 | purified proKLK7, EDANS-DABCYL substrate fluorescence; 100% is mature enzyme control, 0% vehicle | activation, % at 7 µM | actives 0.9% (n = 370,000) | AID 652039;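 active means activation above the mean of all tested compounds plus 3 SD, computed per campaign excluding outliers beyond control limits, cut at about 13% in these data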
HGIII-sPLA2 inh: Blocks human group III sPLA2 activity; Q9NZ20; QFRET BODIPY PC-A2 liposome hydrolysis, fluorescence; inhibition, % at 12.2 µM; actives 0.56% (n = 370,000); AID 743126;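 active means inhibition above mean plus 3 SD of compounds lying within the high and low control bounds, cut at about 19% in these data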;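 further: 0% = median of test compound wells and 100% = no enzyme DMSO wells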
ADAM10 inh: ADAM10 inhibition, QFRET primary screen; O14672; recombinant ADAM10, EDANS/DABCYL FRET peptide cleavage, 3 h; inhibition, % at 7 µM; actives 0.62% (n = 370,000); AID 720582;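 active means inhibition above a per-campaign cutoff equal to the mean of compounds falling between control-based bounds plus 3 SD, cut at about 20% in these data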;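 further: 0% = DMSO wells while the 100% control is not disclosed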
PLC-gamma1 inh: blocks human PLC-gamma1 enzyme activity. P19174. purified PLC-gamma1, fluorogenic substrate, fluorescence. inhibition, % at 12.2 µM. actives 0.84% (n = 370,000); in the data active means inhibition above about 9.5%
PLC-beta3 inh: PLC-beta3 (human) inhibition, primary screen | Q01970 | Purified PLC-beta3, fluorogenic substrate, fluorescence | inhibition, % at 12.2 µM | actives 0.18% (n = 370,000); in the data active means inhibition above about 11%;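 further: 0% = median of compound wells on plate and 100% = full blocker control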
ADAM10 confirm: confirmation of inhibitors of human ADAM10. shares compounds with ADAM10 inh. ADAM10 QFRET peptide cleavage, EDANS fluorescence. inhibition, % at 6.95 µM. actives 1% (n = 2,100);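 active means inhibition above about 20% chosen separately for each screening run, limit read from the data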;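 further: 0% = DMSO wells and 100% = marimastat wells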
ADAM17 counter: counter-screen for ADAM10 exosite inhibitors: inhibitors of human ADAM17; shares compounds with ADAM10 inh; ADAM17 QFRET peptide cleavage, EDANS fluorescence; inhibition, % at 6.95 µM; actives 0.5% (n = 2,100); AID 743214;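 active means mean triplicate inhibition above the solvent-only control wells' mean plus 3 SD, cut at about 12% in these data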;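 further: 0% = DMSO wells and 100% = marimastat wells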
An asterisk follows results filed as active; i = inactive; · = no result given.

SMILES	ADAM17 inh	proKLK7 act	HGIII-sPLA2 inh	ADAM10 inh	PLC-gamma1 inh	PLC-beta3 inh	ADAM10 confirm	ADAM17 counter
COC(=O)[C@]12C[C@H](CC(=O)NCc3cccc(C(F)(F)F)c3)C(=O)N(Cc3cccc4ccccc34)C1=C[C@H](C(C)C)O[C@@H]2C1CC1	3	0	-18	25*	-1	1	10	3
Cc1ccc(-c2cc(NC(=O)Cc3c(C)[nH]c4ccccc34)ccc2Nc2cccnc2)cc1	0	-1	3	-2	0	-5	·	·
COc1ccc(Cl)cc1NC(=O)CN(C)C(=O)c1sc2ccccc2c1Cl	7	-1	-27	24*	7	-2	9	3
COc1cccc(NC(=O)[C@@H](NC(=O)N2CCn3c2nc2ccccc23)C(C)C)c1	-1	0	-7	21*	4	-3	2	0
Cn1c(=O)c2cc(NC(=O)CCc3ccccc3)ccc2n1Cc1cccc(C(F)(F)F)c1	-337	-9	-11	i	-192	-272	·	·
Cc1ccc2c(c1)C1NC(=S)NC(C)(O2)C1C(=O)Nc1ccc(Cl)cc1 (stereo unspecified)	3	0	7	1	7	10	·	·
COc1cccc(/C(=N/O)C2CC2c2ccc(Cl)cc2)c1 (stereo unspecified)	7	1	2	22*	2	-3	6	1
Oc1ccc(C2=NNC(=NCc3ccc4c(c3)OCO4)SC2)c(O)c1	-11	-3	-1	-52	-27	-26	·	·
COc1ccc(-n2c(Cc3cccn3C)nnc2SCC(=O)Nc2ccc(Cl)cc2)cc1	0	1	-26	86*	-1	0	-2	0
Cc1ccc(C(=O)OCC(=O)Nc2cccc(Br)c2)s1	0	0	-3	4	2	1	·	·
Cc1ccc(NC(=O)c2cccc(S(=O)(=O)N(C)c3ccccc3)c2)cc1S(=O)(=O)N1CCOCC1	8	1	-24	21*	9	1	4	1
COC(=O)C1=C(C)NC(C)=C(C(=O)OCC2CCCO2)C1c1ccc(Cl)c([N+](=O)[O-])c1 (stereo unspecified)	4	0	0	26*	6	0	2	1
CCN(C(=O)COC(=O)c1ccc(Sc2ncn[nH]2)c([N+](=O)[O-])c1)c1ccccc1C	2	1	-29	6	2	5	·	·
COc1ccc(C2(c3ccc(OC)cc3)NC(=O)N(CC(=O)Nc3ccc(OC(F)F)cc3)C2=O)cc1	6	-1	-24	31*	4	-6	9	2
COc1ccc(OC)c(-c2cc(C3CCN(c4ncccc4[N+](=O)[O-])CC3)[nH]n2)c1	8	1	-20	24*	5	3	3	1
Nc1ccc(S(=O)(=O)O)cn1	-2	1	1	-1	1	-2	·	·
COc1ccccc1NC(=O)Cc1csc(NC(=S)Nc2ccc(C)cc2)n1	4	-1	-33	33*	5	-3	6	2
COC(=O)[C@]12C[C@H](CC(=O)NCCC(C)C)C(=O)N(CCc3ccc(OC)c(OC)c3)C1=C[C@H](COCc1ccccc1)O[C@@H]2C	-1	1	-11	7	0	-1	·	·
COc1ccc(-c2cc(C(F)F)n3ncc(C(=O)Nc4cc(C)on4)c3n2)cc1	-10	0	2	-40	-35	-38	·	·
Cc1ccc(NC(=O)CN2CCN(c3nc(-c4ccccc4)cs3)CC2)cc1C	7	1	-4	22*	0	-3	7	2
Nn1c(SCc2cccc3ccccc23)nnc1-c1cc(-c2ccc(F)cc2)n[nH]1	0	0	2	-3	1	-1	·	·
O=C(Nc1ccc(-c2csc(Nc3ccccc3)n2)cc1)c1ccccc1	-3	3	2	-10	-24	-36	·	·
Nc1nonc1C(=O)N/N=C/c1cccc([N+](=O)[O-])c1	-2	1	0	-2	-1	1	·	·

Screening data from PubChem.
